ALOX12 inhib – inhibitors of human 12-lipoxygenase (ALOX12) | P18054 | purified 12-hLO, xylenol orange hydroperoxide absorbance | Potency, µM (top dose mostly 57.1 µM), for inactives: top-dose activity change, negative = inhibition, hits mostly inhibitors | 0.12% of 150,000 active; note: potency is the fitted concentration of half-maximal effect; nearly all actives have a fitted effect of over 55% in size
Target sequence (P18054 whole entry, looked up): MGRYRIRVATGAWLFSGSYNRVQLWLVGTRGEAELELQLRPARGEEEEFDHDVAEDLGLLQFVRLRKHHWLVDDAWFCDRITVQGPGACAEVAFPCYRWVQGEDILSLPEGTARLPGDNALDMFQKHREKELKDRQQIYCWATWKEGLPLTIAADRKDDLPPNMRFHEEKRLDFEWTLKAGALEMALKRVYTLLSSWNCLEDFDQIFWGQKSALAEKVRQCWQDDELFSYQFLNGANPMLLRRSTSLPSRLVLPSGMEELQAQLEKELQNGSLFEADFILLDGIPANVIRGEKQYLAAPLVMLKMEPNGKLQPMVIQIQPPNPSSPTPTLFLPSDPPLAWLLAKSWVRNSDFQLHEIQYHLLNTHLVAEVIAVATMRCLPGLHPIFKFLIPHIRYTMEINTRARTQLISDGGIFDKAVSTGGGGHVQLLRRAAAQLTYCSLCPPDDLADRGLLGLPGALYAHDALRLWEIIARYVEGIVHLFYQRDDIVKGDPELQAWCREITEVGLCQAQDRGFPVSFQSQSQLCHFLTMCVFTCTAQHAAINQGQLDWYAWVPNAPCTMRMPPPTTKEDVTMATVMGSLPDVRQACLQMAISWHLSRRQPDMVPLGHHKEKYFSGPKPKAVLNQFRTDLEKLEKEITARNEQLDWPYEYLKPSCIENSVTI
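Purified human 12hLO (150 nM), preincubated 15 min with compound, then 40 uM arachidonic acid for 30 min, room temperature, Hepes pH 7.0 with 0.01% Triton X-100. Hydroperoxide detected by ferrous iron/xylenol orange; 573/405 nm absorbance ratio gives reaction progress.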
ALDH1A1 inh – blocks purified human ALDH1A1 activity; P00352; Purified ALDH1A1, NADH fluorescence, propionaldehyde substrate; Potency, µM (top dose mostly 75.3 µM), inactives show at the top dose activity, negative = inhibition, hits mostly inhibitors; 7.3% of 220,000 active; active = well fitted inhibition curve with a large enough effect, not every such curve was filed as active; inconclusive = small, poorly fitted or top-dose-only effect, or another doubt; inactive = no such curve, though single readings can be large or run the other way;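 note: potency is the fitted concentration of half-maximal effect; plate controls were no enzyme wells and a reference inhibitor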
NPSR antagonist – antagonists of human neuropeptide S receptor cAMP signaling; 1% of 220,000 active; CHO-NPSR cells, cAMP TR-FRET, antagonist mode; Potency, µM (doses to about 38.3 µM), for inactives: top-dose activity change, negative = inhibition, most hits filed as inhibitors; Q6W5P4; note: potency is the fitted concentration of half-maximal effect; nearly all actives have a fitted effect of over 50% in size
HPGD block – inhibitors of human 15-hydroxyprostaglandin dehydrogenase (HPGD); 4.3% of 150,000 active; AID 894; purified HPGD, NADH fluorescence kinetic, PGE2 substrate; Potency, µM, without a hit: top-dose activity change, negative = inhibition, actives largely listed as inhibitors; active = well fitted inhibition curve with a large enough effect, not every such curve was filed as active; inconclusive = small, poorly fitted or top-dose-only effect, or another doubt; inactive = no such curve, though single readings can be large or run the other way; note: potency is the fitted concentration of half-maximal effect
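20 nM HPGD preincubated 15 min at room temperature with compound in 50 mM Tris-HCl pH 8, 0.01% Tween 20. Started with 1 mM NAD+ and 30 uM prostaglandin E2; NADH fluorescence (360/450 nm) read 5 times over 30-s intervals, last minus first.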
IMPase inh – cell-permeable inhibitors of inositol monophosphatase (IMPase) | P97697 | CHO-M1 cells, IP1 accumulation, HTRF TR-FRET ratio | inhibition (IP1 accumulation), % at 46.1 µM | 120,000 tested, under 10 active | AID 901; active = well fitted curve in the direction sought with a large enough effect in the signal ratio, not every such curve was filed as active; inconclusive = small, poorly fitted or top-dose-only effect, or a change in a side signal; inactive = no such curve, though single readings can be large or run the other way; the % refers to the signal ratio;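 note: cells stimulated with carbachol in lithium chloride buffer; plate controls were DMSO basal wells for no effect and reference inhibitor wells for full effect; higher means more IMPase inhibition seen as more IP1 and lower FRET ratio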
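CHO-M1, 2000 cells/well, cultured 16–30 h; cpd up to 46 uM; carbachol (50 uM solution, stimulation buffer w/ 50 mM LiCl, pH 7.4), 30 min 37C; IP-One TR-FRET, 10 min RT; Ex 320/Em 665, 620; Hill-fit AC50.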
IMPase Li inh – membrane-permeable IMPase blocker, potentiated with lithium; AID 1457; 0.35% of 210,000 active; Potency, µM (highest dose often 59.4 µM), for inactives: at the top dose activity, negative = IMPase inhibition, actives largely listed as inhibitors; CHO-M1 cells, IP1 TR-FRET (IP-One), carbachol + lithium;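 note: IP1 builds up when IMPase is blocked and the TR-FRET signal falls; potency is the fitted concentration of half-maximal effect; plate controls were basal vehicle for no effect and high inhibitor control for full effect; nearly all actives have a fitted effect of over 50% in size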
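CHO cells stably expressing M1 receptor (2000/well, cultured 16–30 h) treated 30 min at 37C with compound plus low lithium. Cytosolic IP1 by TR-FRET (665/620 ratio and 620 channel) after 10 min lysis; AC50 by Hill fit.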
Starred values were filed as active, the others as inactive; ? = inconclusive; / = no result given; [ ] = another dose, or the depositor's remark. In the library only some 8.9% were active in any assay of this set; here they are far more common. Unless noted, calls come from the whole dose curve; as a rule, active = well fitted curve in the direction sought with a large enough effect; inconclusive = small, poorly fitted or top-dose-only effect, or another doubt; inactive = no such curve, though single readings can be large; an effect the other way counts as inactive or inconclusive. Unless noted, % is set by controls: 0 for no effect and ±100 for the full control effect.

SMILES | ALOX12 inhib | ALDH1A1 inh | NPSR antagonist | HPGD block | IMPase inh | IMPase Li inh
CCS(=O)(=O)CCSc1nc(-c2ccc(Br)cc2)cc(-c2ccccc2)c1C#N | / | / | / | / | -6 | /
O=Cc1ccc2noc(-c3ccc(Cl)cc3)c2c1 | -14% | 22µM* | -1%[46.1 µM] | -24% | -3 | 18%[38.3 µM]
CCc1nnc(NS(=O)(=O)c2ccc(NC(=S)NC(=O)c3ccc(OC)c(OC)c3)cc2)s1 | ? | 7.9µM* | -11% | ? | / | 3%
Cc1cc(-c2nnc3n2N=C(C(C)(C)C)CS3)n[nH]1 | 4% | 14% | -5%[46.1 µM] | -8% | -2 | -15%[38.3 µM]
Cc1ccc(SCc2cc(=O)n3[nH]c(C)nc3n2)cc1 | 20% | 11% | -8%[46.1 µM] | -16% | -3 | 13%[38.3 µM]
O=C(c1ccc(F)cc1)N1CCN(c2ccc([N+](=O)[O-])c(N3CCCCC3)c2)CC1 | -15% | 5% | ? | / | 5 | /
C=CCCCCCCCCC(=O)NN | 3% | 14µM* | -1%[46.1 µM] | -8% | -1 | 1%
CCN(CC)C(=O)CSc1nc2sc(C)c(C)c2c(=O)[nH]1 | -2% | ? | ? | 13µM* | 2 | 13%[38.3 µM]
Cc1ccc(S(=O)(=O)c2nc(-c3ccccc3)oc2NCc2cccnc2)cc1 | -17% | 28µM* | -18%[46.1 µM] | -19% | -5 | 5%[38.3 µM]
Cc1c(-n2c(=S)[nH]c3ccccc3c2=O)c(=O)n(-c2ccccc2)n1C | 5% | 7% | -4%[46.1 µM] | 0% | -1 | 0%[38.3 µM]
O=C(CCN1C(=O)C2CC=C(Cl)CC2C1=O)NCc1ccccc1 (stereo unspecified) | -2% | ? | -5%[46.1 µM] | -2% | -5 | 9%
Cc1cc(Cl)ccc1OCC(=O)Nc1nc(N)nc(N)n1 | -8%[11.4 µM] | 15%[13.5 µM] | / | -7% | / | 9%
Cc1ccc(C(=O)Nc2cccc(-c3cnc4ccccc4n3)c2)cc1 | -3% | 12% | ? | -6% | 5 | 4%[38.3 µM]
CN1C2CCC1/C(=C/c1cccn1C)C(=O)/C2=C\c1cccn1C | 1% | 4% | -23% | 28µM* | / | 3%
Cc1ccc(C2/C(=C(/O)c3ccccc3)C(=O)C(=O)N2CCN2CCOCC2)o1 (stereo unspecified) | -2% | ? | -12%[46.1 µM] | -2% | -7 | -1%[38.3 µM]
O=C(O)CCCCCNS(=O)(=O)c1ccc2c(c1)OCCO2 | / | ? | -15% | / | / | 8%
O=C1C2C3C=CC(CNS(=O)(=O)c4ccccc4[N+](=O)[O-])(O3)C2C(=O)N1c1ccccc1 (stereo unspecified) | / | 0.89µM* | 7% | / | / | 4%
CC1=NN(c2ccc(Cl)cc2)C(=O)C1C(c1ccccc1O)c1c(C)[nH]n(-c2ccc(Cl)cc2)c1=O (stereo unspecified) | ? | 7.5µM* | -11%[46.1 µM] | 7.9µM* | 3 | -4%
Cc1cccc(CCNC(=O)C2CCC(CNc3c(N4CCCC4)c(=O)c3=O)CC2)c1 (stereo unspecified) | -3% | ? | -11%[46.1 µM] | 13µM* | -2 | 2%[38.3 µM]
CC(=O)/C(=N/Nc1ccccc1)N1CCOCC1 | 2% | -4% | 18%[46.1 µM] | -20% | 6 | -3%
CC(Sc1nc2cc([N+](=O)[O-])ccc2n1-c1ccc(F)cc1)C(=O)NCc1ccc2c(c1)OCO2 (stereo unspecified) | ? | 1.4µM* | -38% | ? | / | 10%
COc1ccc(NC(=O)CC2C(=O)N(C)C(=S)N2CCc2ccccc2F)cc1 (stereo unspecified) | / | 4µM* | -10% | / | / | 3%
CCN(CC(=O)O)CC(=O)O | 3%[11.4 µM] | -4%[13.5 µM] | / | -11% | / | 4%
CC(=O)N1CCc2cc(S(=O)(=O)NCCCN3CCN(Cc4ccccc4)CC3)ccc21 | 4% | -6% | -5%[46.1 µM] | -2% | -1 | 5%[38.3 µM]
Cc1c(C(=O)NCCN2CCOCC2)oc2ccc(S(=O)(=O)N3CCCCCC3)cc12 | -2% | 25µM* | -12%[46.1 µM] | -17% | 16 | 15%[38.3 µM]
SMILES | ALOX12 inhib | ALDH1A1 inh | NPSR antagonist | HPGD block | IMPase inh | IMPase Li inh
CCOc1nc(NC(=O)NC(=O)c2ccccc2)nc(-c2ccccc2)n1 | 0% | 17% | -35% | -15% | 1 | ?
Cc1cc2[nH]c(=S)[nH]c2cc1C | -4% | 28µM* | 13% | 14µM* | / | 4%
Cc1ccc(C(=O)N2CCSCC2)cc1 | -2% | 0% | -3%[46.1 µM] | 0.28µM* | -4 | 29%[38.3 µM]
COC(=O)C12CCC3(SCCS3)C(C(=O)OC)(CCC13SCCS3)C2 | 3% | 11% | -15% | 2% | / | 3%
N#C/C(=C\c1ccc(N2CCOCC2)o1)C(=O)Nc1ccc(O)cc1 | / | 20µM* | -34% | / | / | 9%
O=[N+]([O-])c1ccc(Cc2ccncc2)cc1 | / | 0% | 9% | / | / | 3%
CCN1CCCC1CN(Cc1cc2ccc(C)cc2[nH]c1=O)C(=S)Nc1ccc(OC)cc1 (stereo unspecified) | -6% | 5% | 23% | -11% | / | -8%
O=C(/C=C/Nc1cccc(F)c1)c1ccco1 | 5% | -13% | -8%[46.1 µM] | -26% | -1 | 4%[38.3 µM]
COC(=O)c1ccc2c(=O)n(CC3CCCO3)c(SCC(=O)Nc3ccccc3OC)nc2c1 (stereo unspecified) | -7% | 14µM* | ? | -12% | 5 | ?
Cc1cc(OC(=O)c2c(C)cc(O)cc2O)cc(O)c1C(=O)O | -11% | -13% | / | 16µM* | / | 17%
CCn1cc(C(=O)O)c(=O)c2cnc(N3CCN(C(=S)Nc4ccc(F)cc4)CC3)nc21 | / | / | 10%[7.67 µM] | / | / | /
COc1cc(CNn2c(C)n[nH]c2=S)cc(Br)c1OCc1ccc(F)cc1 | -16% | 28µM* | -27% | 16µM* | / | 21%
CC(=O)Nc1ccc(NC(=O)CNC(=O)COc2ccccc2)cc1 | / | 8% | 4% | / | / | 1%
O=C(CSc1nncn1-c1cccnc1)N(c1ccccc1)c1ccccc1 | / | 16µM* | 11% | / | / | 4%
COc1ccc(S(=O)(=O)n2nc(OC(=O)C3CCCCC3)cc2N)cc1 | -8% | 2µM* | 2%[46.1 µM] | -12% | -1 | 17%[38.3 µM]
CC(C)CC(NC(=O)COc1ccccc1)C(=O)O (stereo unspecified) | -6% | -2% | -8%[46.1 µM] | -4% | 3 | 4%[38.3 µM]
S=C(Nc1ccccc1)c1ccccn1 | 3% | -10% | 4µM* | -28% | 7 | 39%[38.3 µM]
Cc1ccc(Nc2c([N+](=O)[O-])cc(C(=O)N3CC(=O)Nc4ccccc43)cc2[N+](=O)[O-])c(C)c1 | -4% | 8% | ? | 16µM* | 3 | 17%[38.3 µM]
COc1ccc(N=CC2=C(O)CC(c3ccccc3)CC2=O)c(OC)c1 (stereo unspecified) | -4% | 14µM* | -40% | -11% | / | 2%
COc1ccc(N=C/C=C2\C=C(c3ccccc3)OC(C)(C)O2)cc1 | -8% | 2.2µM* | -20%[46.1 µM] | -29% | 14 | 22%
COc1ccc(C(=O)N(Cc2ccco2)Cc2cccs2)c(O)c1 | -12% | 13µM* | ? | ? | 4 | 39%[38.3 µM]
COc1ccccc1-c1nnc(NC(=O)OCC(C)C)s1 | -4% | ? | -14%[46.1 µM] | -6% | -14 | 11µM*
CCN(CC)c1ccc(C2C(C(=O)OC)=C(C)NC(C)=C2C(=O)OC)cc1 | -4% | ? | ? | ? | 8 | ?
